High-throughput results: PubChem BioAssay, The Scripps Research Institute Molecular Screening Center
Compounds with a hit are over-represented: about 3.4% of the library has one in this group of screens.
TEAD-YAP inh = TEAD-YAP interaction inhibition, primary screen, TEAD-YAP interaction inhibitor project, luminescence, HEK-TIYL cells | inhibition, % at 9.12 µM | TEAD-Gal4/YAP UAS-luciferase luminescence | 1.4% of 640,000 active; in the data active = inhibition above about 32%;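 note: 0% = median of test compound wells and 100% = reference inhibitor wells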
GPR151 activ = activators of human GPR151, primary screen, cell-based, PathHunter beta-arrestin, luminescence; PathHunter beta-arrestin GPR151 cells; activation, % at 11.2 µM; 1% of 650,000 active; AID 1508602, 2020; in the data active = activation above about 4.9%;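 note: 0% = median of compound wells and 100% = cells with positive control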
FBW7 act = FBW7 E3 ligase activators, primary screen, biochemical, AlphaScreen, human. AlphaScreen FBW7–phospho-cyclin E peptide binding, activator screen. AID 1259310, 2017. 0.13% of 650,000 active. F-box/WD repeat-containing protein 7 (Homo sapiens), Q969H0. normalized activity (activation), % at 26.1 µM; in the data active = normalized activity above about 1.9%;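 note: purified mutant Fbw7 with reduced substrate affinity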
MITF primary = MITF inhibitors, primary screen, biochemical, AlphaScreen, human. 0.91% of 650,000 active. AlphaScreen MITF homodimerization, bead proximity signal. Microphthalmia-associated transcription factor (Homo sapiens), O75030. inhibition, % at 2.6 µM; in the data active = inhibition above about 50%;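 note: 0% = vehicle wells with protein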
Target sequence (O75030 whole entry, looked up): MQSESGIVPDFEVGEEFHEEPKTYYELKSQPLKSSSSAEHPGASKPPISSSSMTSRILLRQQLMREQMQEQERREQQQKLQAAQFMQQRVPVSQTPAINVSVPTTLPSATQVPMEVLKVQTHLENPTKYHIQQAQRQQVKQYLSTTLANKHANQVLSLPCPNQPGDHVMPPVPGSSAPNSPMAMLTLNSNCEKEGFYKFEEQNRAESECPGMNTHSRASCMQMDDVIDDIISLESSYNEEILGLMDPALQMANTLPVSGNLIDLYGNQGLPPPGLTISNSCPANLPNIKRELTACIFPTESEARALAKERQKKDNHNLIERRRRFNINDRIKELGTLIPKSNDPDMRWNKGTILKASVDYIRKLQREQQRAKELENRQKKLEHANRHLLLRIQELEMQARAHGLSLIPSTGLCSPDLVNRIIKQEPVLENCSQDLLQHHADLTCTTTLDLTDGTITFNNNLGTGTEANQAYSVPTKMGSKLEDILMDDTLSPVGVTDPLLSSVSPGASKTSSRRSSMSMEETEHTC
GPR151 confirm = GPR151 activators, triplicate retest, confirmation, cell-based, PathHunter beta-arrestin, luminescence | shares compounds with GPR151 activ | GPR151 PathHunter beta-arrestin cells, 90 min; % of EA-reagent control over plate median | activation, % at 11.2 µM | 6,700 tested, under 10 active | AID 1508609, 2020;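 active = mean percent activation across replicates above the confirmation screen cutoff of 4.91%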
GPR119 ag = GPR119 activators in beta-arrestin cells, counter-screen for GPR151 activator project, cell-based, PathHunter beta-arrestin, luminescence, triplicate; shares compounds with GPR151 activ; 90 min; 0 = compound-well median, 100 = enzyme-acceptor control; AID 1508611, 2020; 0.3% of 6,700 active; activation, % at 11.2 µM;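 active = mean percent activation in the counterscreen above 29.09%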;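 note: counterscreen on off-target GPR119 to flag nonselective hits from the GPR151 activator screen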
The depositor's hits bear a star; / = no result shown; ! = not active in a repeat.

SMILES	TEAD-YAP inh	GPR151 activ	FBW7 act	MITF primary	GPR151 confirm	GPR119 ag
CCOC(=O)N1CCN(c2c(NC3CCC(C)CC3)c(=O)c2=O)CC1 (stereo not drawn)	-3.0	5.0*	0.1	1.2	0.4	8.5
COc1cccc(NC(=O)CSc2cn(CC(=O)N3CCOCC3)c3ccccc23)c1	2.3	-0.3	0.6	0.0	/	/
Cc1occc1C(=O)N/N=C/C1CCCCC1	-45.9	-5.5	-0.1	-10.1	/	/
CC(=O)NCC(=O)NCC1Cc2cc(-c3cnccn3)cc(Cl)c2O1 (stereo not drawn)	-12.6	4.9*	0.0	-3.9	-0.7	-2.0
COc1ccccc1NC(=O)CSc1nnc(CCNC(=O)c2ccc(C)cc2)n1C	-0.9	6.1*	0.0	11.9	0.9	3.6
N#CC1=C(N)Oc2n[nH]c(-c3ccc4ccccc4c3)c2C1c1ccc(O)c(O)c1 (stereo not drawn)	3.8	0.8	-0.5	-10.6	/	/
COc1cc(CN2CCc3nnc(CCc4ccccc4)n3CC2)cc(OC)c1OC	17.7	7.1*	0.1	5.4	0.2	8.2
Cc1ccc(F)cc1NC(=O)c1sc2ncn(CC(=O)N3CCN(c4ccccn4)CC3)c(=O)c2c1C	4.1	0.0	0.0	-5.0	/	/
Cc1oc(-c2ccc(Cl)cc2)[n+]([O-])c1C	-8.0	-0.8	0.0	-11.5	/	/
Cc1ccn2cc(-c3cc4ccccc4oc3=O)nc2c1	-22.7	-7.4	0.7	4.4	/	/
CCCOc1ccc(/C(O)=C2/C(=O)C(=O)N(CCCN(C)C)C2c2ccc(F)cc2)c(C)c1 (stereo not drawn)	1.9	5.3*	-0.1	-4.0	-0.6	0.0
C=CCSc1nnc2c(n1)OC(/C=C/c1ccc([N+](=O)[O-])o1)Nc1ccc(Br)cc1-2 (stereo not drawn)	26.9	9.1*	-0.3	32.3	1.6	9.3
Cc1ccc(-c2nc3ccccc3o2)cc1N	-32.7	-4.9	0.1	9.2	/	/
Cc1cccc(NC(=O)CCC2CCN(C(=O)c3cc(C)nc(C)n3)CC2)c1	3.6	5.2*	0.1	7.8	0.7	13.6
CCOc1ccc2nc(Nc3nccc(C)n3)nc(C)c2c1	-23.0	9.0*	0.3	1.2	0.2	5.1
CC(=O)OC(C(=O)NCc1ccco1)c1ccncc1 (stereo not drawn)	-5.2	11.0*	-0.2	-2.8	1.7	5.5
CCOC(=O)N1CCC(Nc2nncc(-c3ccc(OC)cc3)n2)CC1	11.4	10.3*	-0.2	-3.1	0.4	0.6
CCCCC[C@@](C)(O)/C=C/[C@@H]1[C@@H](C/C=C\CCCC(=O)OC)[C@@H](O)C[C@H]1O	/	0.9	/	6.3	/	/
O=C(CSc1nnnn1-c1ccc2c(c1)OCO2)Nc1nc2ccccc2s1	6.7	-0.9	-0.1	-4.8	/	/
COc1cccc(CN2CCC(N3CCCCCC3)CC2)c1OC	6.5	-0.1	-0.2	12.8	/	/
CCOc1ccccc1-n1c(O)c(/C=C2\C=CC=N2)c(=O)[nH]c1=O	24.4	0.4	0.0	12.9	/	/
CCOc1cc(/C=C2/C(=N)N3N=C(CC)SC3=NC2=O)cc(Cl)c1OCCOc1cc(C)ccc1C	-9.0	8.4*	0.1	6.7	0.2	-5.3
CC1(C)CC(=O)C2=C(C1)OC(N)=C(C#N)C2c1ccc(Cl)cc1 (stereo not drawn)	5.3	-1.8	0.2	12.7	/	/
CC(=O)Nc1ccc(-c2nnc(SCc3ccc(Cl)cc3)n2C)cc1	-2.8	0.7	0.0	8.0	/	/
CC(c1ccco1)N(C)Cc1ccc(C(=O)NC23CC4CC(CC(C4)C2)C3)c(=O)[nH]1 (stereo not drawn)	-4.0	11.4*	-0.2	-0.9	0.4	4.3
Cc1nc(N2CCOCC2)c2c(C)c(C(=O)Nc3cccc(C(F)(F)F)c3)sc2n1	6.4	5.8*	0.0	-4.8	-0.6	-13.5
Cc1cccc(NC(=O)CSc2ncccn2)c1C	-5.9	0.2	0.8	-4.4	/	/
NC(=O)c1ccsc1NC(=O)CSc1ccc(Cl)cc1	-32.9	9.5*	0.1	-0.9	-0.8	6.6
COC(=O)C1=C(C)NC2=C(C(=O)CC(c3cccs3)C2)C1c1cccs1 (stereo not drawn)	4.3	-0.2	0.1	2.8	/	/
CCOC(=O)c1c(NC(=O)CN2CCOCC2)sc(C)c1C	4.8	0.5	0.1	1.2	/	/
